{
  "source": "PubChem BioAssay (NCI)",
  "note": "The panel holds about 83,000 compounds, 20% with a hit somewhere; the sample as a whole holds those more often.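 How to read the values: 0–100, growth inhibition (40 = 60% inhibited); 0, no net growth; -100 to 0, cell death (-40 = 40% of starting cells died; -100 = all dead).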 Unmarked numbers belong to inactive results. Calls of active or inactive are those of the source.",
  "data": [
    {"system": "ACHN renal", "experiment": "NCI-60 one-dose screen, 48 h (100 = growth as untreated, 0 = no growth, -100 = all killed)", "settings": "10 µM unless noted", "procedure": "Growth inhibition of the ACHN human tumor cell line is measured as a screen for anti-cancer activity. Cells are grown in 96 well plates and exposed to the test compound for 48 hours. Compounds are tested at a single concentration, which is 10^-5 M for most compounds. The reported endpoint is percent growth (GI% or GIPRCNT), where numbers from 0 - 100% represent growth inhibition, and numbers from -100% - 0 represent cell death. For example, a value of 40 represents 60% growth inhibition. A value of 0 means no net growth occurred over the course of the experiment. A value of -40 indicates 40% of cells at the beginning of the experiment died by the end of the experiment. A value of -100 means all cells are dead at the end of the experiment.\nNCI-60 Human Tumor Cell Lines Screen was performed using the standard one-dose NCI protocol, which is described in more detail at https://dtp.cancer.gov/discovery_development/nci-60/default.htm.\nCompounds with GIPRCNT values below 10 were considered active. Activity score was based on GIPRCNT using the following formula: […]\nScore is 0 for GIPRCNT values of 100 or above, 50 for GIPRCNT values of 0, and 100 for GIPRCNT values of -100.", "values": [
      {"smiles": "Cc1ccc(-c2nc(-c3cn(C)c4ncccc34)cs2)cc1", "growth": "6.72% [100 µM] (active)"},
      {"smiles": "Nc1nc(N)c2c(n1)NC(c1cccc(Nc3ccnc4cc(C(F)(F)F)ccc34)c1)CC(c1ccccc1)=N2", "note": "(stereo not given)", "growth": "75.8%"},
      {"smiles": "CN(Cc1cc(Br)cc(Br)c1O)Cc1cc(Br)cc(Br)c1O", "growth": "31.4%"},
      {"smiles": "CC(=O)Oc1ccc(OC(C)=O)c2ccccc12", "growth": "75.7%"},
      {"smiles": "Cc1nn(-c2cc(NC3CCC(O)CC3)c3c(=O)[nH]c(CCC(F)(F)F)cc3c2)c2c1C(=O)CC(C)(C)C2", "note": "(stereo not given)", "growth": "31.5%"},
      {"smiles": "COC(=O)c1ccc(NC(=O)Nc2ccc(C(=O)OC)cc2)cc1", "growth": "104%"},
      {"smiles": "O=C(C1CCCCC1)[C@@H]1[C@]2(C(=O)NC3CCCCC32)[C@@H]2CCCN2[C@@]12C(=O)NC1CCC(Cl)CC12", "note": "(stereo not given in full)", "growth": "-97.8% [100 µM] (active)"},
      {"smiles": "COc1cnc2c(c1)C(=O)c1c-2n(CCCCl)c(=O)c2ccncc12", "growth": "37.3%"},
      {"smiles": "Cc1ccc(-c2csc(N(C(=O)N3CCN(c4cc5c(cc4F)c(=O)c(C(=O)O)cn5C4CC4)CC3)c3ccccc3)n2)cc1", "growth": "5.63% (active)"},
      {"smiles": "CCCCCCCCCCCCCCCCCCOc1ccccc1CC(=O)NCC[N+]1(C)CCCCC1", "growth": "93.6%"},
      {"smiles": "CCS/C(Nc1ccccc1)=C(\\C#N)C(=O)Nc1ccc(OC)cc1", "growth": "51.9%"},
      {"smiles": "Cc1nc2cc(O)c(O)cc2cc1Oc1ccc(NC(=O)Nc2ccc(Cl)c(Cl)c2)cc1", "growth": "39%"},
      {"smiles": "O=C1c2ccccc2C(=O)c2c1cc1c(c2[N+](=O)[O-])OCO1", "growth": "-18.6% (active)"},
      {"smiles": "CCCCNc1nnc2n(Cc3ccccc3)c(=O)c3c4c(sc3n12)CCCC4", "growth": "40.8%"},
      {"smiles": "O=C(NNC(=O)c1nc2cc(F)ccc2n2cccc12)c1cnccn1", "growth": "26%"},
      {"smiles": "CN(CCCNC(=O)CCOCCOCCOCCNC(=O)Cc1ccc2ccc3cccc4ccc1c2c34)CCCNc1cc(-c2ccc3ccccc3c2)nc2ccccc12", "growth": "-78.8% (active)"},
      {"smiles": "NC(=O)c1cccc([C@@H]2O[C@H](CO)[C@@H](O)[C@H]2O)c1", "growth": "93.1%"},
      {"smiles": "COc1ccc(-c2cc(-c3ccccc3)nc(N3CCN(CCNc4ccnc5cc(Cl)ccc45)CC3)n2)cc1", "growth": "66.3%"},
      {"smiles": "O=C(O)c1cn(C2CC2)c2cc(N3CCN(C(=O)Nc4nc(-c5ccc(Br)cc5)cs4)CC3)c(F)cc2c1=O", "growth": "17%"},
      {"smiles": "Oc1c(CN2CCCC2)cc(CSCc2ccccc2)c2cccnc12", "growth": "5.28% (active)"},
      {"smiles": "COc1ccc2c(c1)/C(=N/c1n[nH]c(=S)s1)C(=O)N2", "growth": "83.6%"},
      {"smiles": "O=c1c2c3c(sc2n2c(-c4cc(-c5ccccc5)no4)nnc2n1Cc1ccccc1)CCCC3", "growth": "95.4%"},
      {"smiles": "Nc1nc2c(c3ncccc13)C(c1cccc(Cl)c1)Cc1ncccc1-2", "note": "(stereo not given)", "growth": "45.5%"},
      {"smiles": "C=C1C(=O)O[C@H]2[C@H]1CC/C(CNC(=O)c1c[nH]c3ccc(F)cc13)=C\\CC[C@@]1(C)O[C@@H]21", "growth": "-18% (active)"},
      {"smiles": "NC(=O)c1c(NC(=O)c2cccs2)sc2c1CCC(=O)C2", "growth": "22%"},
      {"smiles": "CCOC(=O)c1cnc2c(N=Nc3ccc(OC)cc3)c(N)nn2c1N", "growth": "109%"},
      {"smiles": "CCN1C(=O)N(CC)C2C1N=C(SCc1ccc(Cl)cc1)N2/N=C/C=C/c1ccccc1OC", "note": "(stereo not given)", "growth": "61.5%"},
      {"smiles": "C#CC#CC#CC#CC#CC#CC#CC#CC[C@@H]1OC[C@@H](COC(=O)O[C@@H](C(=O)O[C@H]2C[C@@]3(O)[C@@H](OC(=O)c4ccccc4)[C@@H]4[C@]5(OC(C)=O)CO[C@@H]5C[C@H](O)[C@@]4(C)C(=O)[C@H](OC(C)=O)C(=C2C)C3(C)C)[C@@H](NC(=O)c2ccccc2)c2ccccc2)O1", "growth": "26.5%"},
      {"smiles": "Nc1nc(N)c(N=Nc2ccccc2)c(-c2ccccc2)n1", "growth": "60.4%"},
      {"smiles": "COc1cc(OC)c2sc(-c3ccc(-n4cncc4-c4cc(OC)c(OC)c(OC)c4)cc3)nc2c1", "growth": "70.2%"},
      {"smiles": "O=C(/C=C/c1ccc(Cl)cc1)c1cccc(OCCCOc2cccc(C(=O)/C=C/c3ccc(Cl)cc3)c2)c1", "growth": "99.6%"},
      {"smiles": "FC(F)(F)Oc1cccc(-c2cnc3ccc(-c4ccncc4)nn23)c1", "growth": "-0.133% (active)"},
      {"smiles": "Cc1ccc(C2CC(c3nc(-c4ccc(Cl)cc4)oc3C)=NN2C(=O)c2ccncc2)cc1", "note": "(stereo not given)", "growth": "87.3%"},
      {"smiles": "C/C(=N\\O)c1ccc(NC(=O)CSc2nnc(-c3cc(-c4ccc(S(N)(=O)=O)cc4)nc4ccccc34)n2-c2ccccc2)cc1", "growth": "95.9%"},
      {"smiles": "COc1ccc(C(=S)N2CCN(c3ccc(Cl)cc3)CC2)cc1", "growth": "94.8%"},
      {"smiles": "Oc1c(CN2CCOCC2)cc(COCc2ccccc2)c2cccnc12", "growth": "12.6%"},
      {"smiles": "C#CCn1cnc2cnc(Nc3cccc(NC(=O)C=C)c3)nc21", "growth": "75.3% [6.25 µM]"},
      {"smiles": "O=S(=O)(NCCCNc1nccc(-c2c(-c3cccc(F)c3)nc3occn23)n1)c1ccc(F)cc1", "growth": "46%"},
      {"smiles": "Cc1ccc(C)c2c(C)c(C(=O)Nc3cccc(-n4cccn4)c3)oc12", "growth": "64.9% [50 µM]"},
      {"smiles": "COc1ccc(C2CC(c3cc(OC)c(OC)c(OC)c3)=NO2)cc1OCCCCOc1cc2c(cc1OC)C(=O)N1CCC[C@H]1C=N2", "note": "(stereo not given in full)", "growth": "0.735% (active)"}
    ]}
  ]
}
